Shown are actives, neighbours in structure and some others; about 19% of the full set was active somewhere.
ELG1 repair inh = blocks ELG1-dependent DNA repair in HEK293T cells; AID 504467; HEK293T ELG1-luciferase reporter, luminescence, 16 h; DNA damage induced by 5-fluorouridine; Potency, µM (doses to about 46.1 µM), for the others: at the top dose activity change, negative = inhibition, most hits filed as inhibitors; 2.3% of 330,000 active; also: potency is read from the fitted curve at half-maximal effect; nearly all actives have a fitted effect of over 55% in size
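5-Fluorouridine DNA damage + compound/DMSO, 2,000 cells/well, 16 h, 37 °C/5% CO2. ONE-Glo, 30 min RT, luminescence. Readout = decrease in reporter signal.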
HT1080 IDH1KD tx = kills HT-1080 cells with IDH1 knockdown | HT-1080 IDH1 knockdown viability, ATP luminescence, 48 h | AID 686971 | Potency, µM (highest dose often 46.1 µM), for the others: at the highest dose activity, negative = toxicity, actives largely listed as cytotoxic | 2% of 360,000 active;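 also: potency is read from the fitted curve at half-maximal effect; 0% = DMSO wells and -100% = cell-free medium wells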
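After a 2 h attachment period, IDH1KD HT-1080 cells took pin-transferred compound for 48 h at 37 °C; ATP-based luminescence after 10 min room-temperature reagent incubation reported viability.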
HT1080NT lethal = kills 2HG-producing HT-1080-NT fibrosarcoma cells; AID 686970; 1.6% of 360,000 active; HT-1080-NT fibrosarcoma viability, CellTiter-Glo ATP luminescence, 48 h; Potency, µM (highest dose often 46.1 µM), inactives show top-dose activity, negative = less viability, actives largely listed as cytotoxic;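 also: NT is the 2HG producing partner of a matched IDH1 knockdown line; potency is read from the fitted curve at half-maximal effect; 0% = DMSO-treated cells and -100% = media-only wells without cells; nearly all actives have a fitted effect of over 55% in size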
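A 48-hour cytotoxicity screen used HT-1080-NT cells plated 2 hours before compound delivery. ATP-based CellTiter-Glo luminescence measured viability, normalized to DMSO and no-cell controls.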
DT40 TDP1 CPT = growth inhibition of DT40 Tdp1-/-;hTDP1 cells with camptothecin (screen for TDP1 inhibitors); chicken DT40 Tdp1-/-;hTDP1 cells + 20 nM CPT, ATP luminescence, 48 h; Potency, µM (top dose mostly 46.2 µM), for the others: at the top dose activity change, negative = growth inhibition, actives largely listed as inhibitors; 12% of 420,000 active; also: potency is read from the fitted curve at half-maximal effect; nearly all actives have a fitted effect of over 55% in size
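Chicken DT40 Tdp1-/- cells stably complemented with human TDP1 were seeded at 400 cells/well in medium containing 20 nM camptothecin, exposed to pin-transferred compounds, and grown at 37 °C for at least 48 hr. Viability was read as ATP luminescence.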
TDP1 cell noCPT = qHTS for Inhibitors of human tyrosyl-DNA phosphodiesterase 1 (TDP1): qHTS in cells in absence of CPT; DT40 Tdp1-/- hTDP1 cells, no CPT, ATP luminescence, 48 h; Potency, µM (titrated, usually from 46.2 µM), for the others: top-dose activity change, negative = growth inhibition, usual class: inhibitors; 15% of 420,000 active; also: potency is read from the fitted curve at half-maximal effect; nearly all actives have a fitted effect of over 55% in size
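Stably hTDP1-transfected Tdp1-null chicken DT40 cells were treated with library compounds minus camptothecin and grown for at least 48 hr at 37 °C, after which cellular ATP was quantified by luminescence.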
IL-1B inflam inh = inflammasome signaling inhibition, IL-1 beta readout; THP-1 LPS/ATP IL-1B secretion, AlphaLISA, 16 h; active compounds read low; activity change, % at 57.5 µM; 4.7% of 360,000 active; in the data active = activity change below about -50%; inconclusive = mostly about -30% to -49%
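Secreted IL-1B measured by AlphaLISA bead assay after 16 h compound exposure of THP-1 cells; compounds (final up to 57.5 uM) added 1 h before LPS (250 ng/mL) and ATP (1.25 mM) stimulation; lower signal means less secretion.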
* marks the source's active call; other numbers are inactive results; u = inconclusive; x = no result shown. Unless noted, calls follow the shape of the dose curve; as a rule, active = well fitted curve in the direction sought with a large enough effect; inconclusive = small, poorly fitted or top-dose-only effect, or another doubt; inactive = no such curve, though single readings can be large; an effect the other way counts as inactive or inconclusive. Unless noted, % is scaled to controls: 0 for no effect and ±100 for the full control effect.

SMILES | ELG1 repair inh | HT1080 IDH1KD tx | HT1080NT lethal | DT40 TDP1 CPT | TDP1 cell noCPT | IL-1B inflam inh
CN(C)S(=O)(=O)c1cccc(COc2ncnc3c(Cl)cc(Cl)cc23)c1 | 18µM* | 5% | 0% | u | u | 32
Cc1oc(-c2ccccc2Cl)nc1CSc1nc2c(c(=O)[nH]1)CCCC2 | 0% | -1% | 6% | 13µM* | 18µM* | -8
Cc1cscc1-c1nc(NCC2CC2)nc2ccsc12 | x | -3% | 15% | u | u | 48
Cc1ccc(C)c(C(O)c2ncc(-c3cccc(C(F)(F)F)c3)[nH]2)c1 (stereo not given) | x | u | -27% | u | u | -54*
O=[N+]([O-])c1cccc(NC(=S)Nc2nc(-c3ccc(Cl)cc3Cl)cs2)c1 | 11% | x | x | x | x | x
CC(C)C(=O)N1CCN(c2cc(N3CCN(C)CC3)c(F)cc2[N+](=O)[O-])CC1 | 6% | 2% | 7% | 1% | -1% | -12
Cc1c(C(=O)Nc2cccc([N+](=O)[O-])c2)cnn1-c1ccccc1 | u | -4% | 0% | u | u | u
Cc1nc(N2CCOCC2)c2c(C)c(C(=O)Nc3ccccc3C(F)(F)F)sc2n1 | 16µM* | -3% | -11% | -1% | u | u
COc1ccc(OC)c(/C=N/N=C2\SCC(=O)N2Cc2ccco2)c1 | -24% | 0% | 1% | -22% | u | 12
C=CCc1cc(C=O)cc(OC)c1OCc1ccc(Cl)cc1 | u | -13% | -27% | u | 18µM* | 15
CC(C)(C)c1nc2ccccc2c2nnc(SCC(=O)Nc3nccs3)n12 | u | u | u | 3.3µM* | 4.6µM* | -11
CCN1CCN(C(=O)NC(C(=O)NC2C(=O)N3C2SC(C)(C)C3C(=O)O)c2ccccc2)C(=O)C1=O (stereo not given) | x | x | x | 7% | 3% | x
CC(C)(C)c1ccc(C(=O)N2CC(=O)Nc3ccc(F)cc3C2c2ccc(F)cc2)cc1 (stereo not given) | x | x | x | 26µM* | 18µM* | x
Nc1nc(-c2cc(O)ccc2[N+](=O)[O-])cc(-c2ccccc2)c1[N+](=O)[O-] | -7% | 17% | u | 7.3µM* | 8.2µM* | 2
COc1ccccc1NC(=O)/C(C#N)=C/c1c(C)nn(-c2ccc(F)cc2)c1Cl | 14% | 1% | -4% | -10% | 13% | 0
Cc1cccc(C)c1NC(=O)C[n+]1cc(-c2ccccc2)n2c1CCC2 | u | 0% | 3% | 1% | -4% | -14
CCc1cccc(NC(=O)CN2C(=O)COc3ccc(S(=O)(=O)Nc4ccccc4)cc32)c1 | x | x | x | u | 23µM* | x
Cc1ccc(S(=O)(=O)N2CCCCC2CCNC(=O)C(=O)NCc2ccccc2)cc1 (stereo not given) | -28% | 6.5µM* | 7.3µM* | 3.3µM* | 2.9µM* | -1
Cc1ccc(C2=NN(CC(=O)NCCc3ccccc3)C(=O)CC2)cc1 | x | x | x | u | -23% | x
Cn1c(=O)c2c(nc(C(O)c3ccccc3)n2C)n(C)c1=O (stereo not given) | x | 15% | 0% | -7% | -5% | 29
OCCNc1nc(Nc2ccc(O)cc2)nc2ccccc12 | -2% | 5% | 13% | u | u | x
COc1ccc2cccc(N3CCN(CCNC(=O)c4ccc(F)cc4)CC3)c2c1 | x | x | x | 19µM* | 21µM* | x
CN1CCN(c2ncnc3c2ncn3[C@H]2CN(Cc3ccc(C(=O)O)cc3)C[C@@H](CO)O2)CC1 | x | 2% | 26% | 1% | 1% | -1
CCC1Cc2c(nc(N)c3c(N)nc(N4CCOCC4)c(C#N)c23)O1 (stereo not given) | u | -5% | -8% | u | u | -17

Screens deposited in PubChem by National Center for Advancing Translational Sciences (NCATS).
